Our source for the z-score and composite z-score values is PubChem BioAssay.

The source made the active and inactive calls. Unless noted, no rule for the calls is given here.

Assay [1] can be described thus: A549 cell viability effects, profiling panel, calcein-AM fluorescence, 48 h, basal (AID 1162). Also: test concentration not given here. The settings on record: higher = more signal.
The nature of assay [2]: adipocyte viability effects, profiling panel, cell-based, 3T3-L1 adipocytes, calcein-AM fluorescence, 48 h, basal (AID 1163). Also: test concentration not given here. The settings on record: 3T3-L1 adipocytes viability, higher = more signal.
Assay [3] is described as follows: HepG2 cell viability effects, profiling panel, calcein-AM fluorescence, 48 h, basal (AID 1164). Also: test concentration not given here. To be noted: higher = more signal.
Assay [4] can be described thus: MM1S cell viability effects, profiling panel, calcein-AM fluorescence, 48 h, basal (AID 1165).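 Also: viability of MM1S multiple myeloma cells under basal unstimulated conditions; test concentration not given here.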 The settings on record: higher = more signal.
Assay [5] is described as follows: basal RPMI8226 viability, no added stimulus, profiling panel, cell-based, calcein-AM fluorescence, 48 h, PK04 Diversity Set (AID 1166).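 Also: cells grown under basal conditions without added stimulus; test concentration not given here.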 To be noted: RPMI8226 myeloma viability, higher = more signal.
Assay [6] can be described thus: basal HepG2 mitochondrial membrane potential changes, profiling panel, cell-based, JC-1 fluorescence, 24 h, 100 nL compound (AID 1167). Also: test concentration not given here. To be noted: higher = more signal.
Assay [7] is described as follows: basal 3T3-L1 adipocyte mitochondrial potential changes, profiling panel, cell-based, JC-1 fluorescence, 3T3-L1 adipocytes, 24 h, 100 nL compound (AID 1168). Also: test concentration not given here. The settings on record: JC-1 mitochondrial fluorescence, higher = more signal, called active from +8 up or from −8 down.
Assay [8] is described as follows: basal RPMI8226 mitochondrial membrane potential changes, profiling panel, cell-based, JC-1 fluorescence, 24 h, 100 nL compound (AID 1169). Also: test concentration not given here. The settings on record: RPMI8226 myeloma, JC-1 mitochondrial potential fluorescence, higher = more signal.
Assay [9] in a line: basal MM1S mitochondrial membrane potential changes, profiling panel, cell-based, JC-1 fluorescence, 24 h, 100 nL compound (AID 1170). Also: test concentration not given here. To be noted: higher = more signal.
Assay [10] in a line: A549 lung cancer cell viability effects, profiling panel, resazurin fluorescence, 24 h, PK04 Diversity Set (AID 1171). Also: test concentration not given here. The settings on record: higher = more signal, called active from +8 up or from −8 down. In general terms: The colour change of resazurin is a common sign of viable cells or microbes.
Assay [11] is described as follows: HepG2 liver cancer cell viability effects, profiling panel, resazurin fluorescence, 24 h, PK04 Diversity Set (AID 1172). Also: test concentration not given here. The settings on record: higher = more signal.
A short description of assay [12]: basal S. cerevisiae growth modulation, no modifier, primary screen, OD600, strain BY4716, 24 h, basal condition (AID 1173). To be noted: OD600, 24 h, higher = more signal, called active from +8 up or from −8 down.
Assay [13] in a line: MM1S myeloma cell viability, profiling panel, resazurin fluorescence, basal, 24 h, PK04 Diversity Set (AID 1174). Also: test concentration not given here. The settings on record: higher = more signal, called active from +8 up or from −8 down.
The target in assay [14] is Dihydroorotate dehydrogenase (quinone), mitochondrial (Plasmodium falciparum (isolate 3D7)) (UniProt Q08210). Put plainly: PfDHODH enzyme inhibitors, primary screen, biochemical, C-terminal His tag, absorbance 600 nm (AID 1175).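 Also: recombinant parasite enzyme with a five histidine tag at its C terminus; test concentration not given here.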 The settings on record: DCIP absorbance 600 nm, higher = more signal, called active from +8 up or from −8 down.
Chain of Dihydroorotate dehydrogenase (quinone), mitochondrial (Plasmodium falciparum (isolate 3D7)) (Q08210 whole entry, looked up): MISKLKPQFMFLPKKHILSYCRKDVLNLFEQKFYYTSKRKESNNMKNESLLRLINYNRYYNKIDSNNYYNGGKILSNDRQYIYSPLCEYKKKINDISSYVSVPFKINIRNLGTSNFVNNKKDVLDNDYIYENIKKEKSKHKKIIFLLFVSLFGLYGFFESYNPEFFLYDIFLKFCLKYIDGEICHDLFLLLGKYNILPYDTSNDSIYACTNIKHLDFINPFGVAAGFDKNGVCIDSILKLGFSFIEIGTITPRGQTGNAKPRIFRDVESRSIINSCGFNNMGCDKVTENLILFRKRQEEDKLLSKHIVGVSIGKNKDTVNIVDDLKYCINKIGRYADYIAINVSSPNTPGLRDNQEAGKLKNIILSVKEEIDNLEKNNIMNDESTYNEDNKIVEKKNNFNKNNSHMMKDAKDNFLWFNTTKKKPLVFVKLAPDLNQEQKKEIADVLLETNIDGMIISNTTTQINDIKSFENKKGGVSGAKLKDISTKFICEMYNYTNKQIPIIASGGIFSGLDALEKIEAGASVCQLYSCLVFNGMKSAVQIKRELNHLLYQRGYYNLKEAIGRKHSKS
Assay [15] can be described thus: P. aeruginosa biofilm formation inhibitors, primary screen, strain PAO1, LB-PBS medium, absorbance 600 nm (AID 1176). Also: test concentration not given here. The settings on record: P. aeruginosa PAO1 growth/biofilm, A600, 12 h; higher = more signal.
Assay [16] can be described thus: S. cerevisiae RM11-1a growth modifiers, primary screen, strain RM11-1a, OD600, basal, 24 h (AID 1177).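 Also: cultures grown under basal conditions with no added stressor; test concentration not given here.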 To be noted: OD600, 24 h, higher = more signal, called active from +8 up or from −8 down.
Assay [17] is described as follows: E. coli acrAB mutant growth effects, primary screen, E. coli filamentation inducers, strain DRC39, OD650, 24 h (AID 1178).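 Also: growth measured as culture turbidity by optical density at 650 nm; test concentration not given here.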 To be noted: higher = more signal, called active from +8 up or from −8 down.
A short description of assay [18]: E. coli acrAB mutant growth effects, primary screen, E. coli filamentation inducers, strain DRC39, OD650, 48 h (AID 1179).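 Also: screen aims at cell division blockers that make cells filament.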 The settings on record: E. coli DRC39 delta-acrAB growth, higher = more signal, called active from +8 up or from −8 down.
Assay [19] is described as follows: RPMI8226 myeloma cell viability, profiling panel, resazurin fluorescence, basal, 24 h, PK04 Diversity Set (AID 1180).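 Also: RPMI8826 multiple myeloma cell line at 5000 cells per well; test concentration not given here.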 To be noted: higher = more signal.
In assay [20] the target is E3 ubiquitin-protein ligase XIAP (Homo sapiens) (UniProt P98170). Put plainly: XIAP binders, primary screen, biophysical, small-molecule microarray, fluorescence 635 nm (AID 1181).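 Also: score merges 667 nm emission and signal to noise over triplicate slides.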 The settings on record: small-molecule microarray binding, higher = more signal.
Chain of E3 ubiquitin-protein ligase XIAP (Homo sapiens) (P98170 whole entry, looked up): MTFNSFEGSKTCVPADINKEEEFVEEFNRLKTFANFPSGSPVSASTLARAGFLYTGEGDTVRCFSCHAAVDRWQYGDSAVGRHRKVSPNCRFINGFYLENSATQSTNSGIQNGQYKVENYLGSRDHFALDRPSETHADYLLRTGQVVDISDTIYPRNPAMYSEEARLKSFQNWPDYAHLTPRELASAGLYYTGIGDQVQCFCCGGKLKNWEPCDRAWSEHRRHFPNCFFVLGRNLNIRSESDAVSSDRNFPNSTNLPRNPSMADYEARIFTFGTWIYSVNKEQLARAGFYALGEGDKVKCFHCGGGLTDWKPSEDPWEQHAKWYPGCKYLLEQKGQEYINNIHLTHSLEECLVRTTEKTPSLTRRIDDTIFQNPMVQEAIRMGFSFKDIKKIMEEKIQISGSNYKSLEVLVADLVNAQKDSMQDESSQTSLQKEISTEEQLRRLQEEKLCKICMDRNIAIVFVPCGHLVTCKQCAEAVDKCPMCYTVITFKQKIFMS

With `O=C1C[C@]2(c3ccc([N+](=O)[O-])cc3)C(=O)N(CC(F)(F)F)c3cc(CO)ccc3[C@H]2N1C1CCCCC1`, the z-score in [1] was 1.81; in assay [2], -0.677; in [3], 0.203; in assay [4], 0.0687; in [5] it was 1; in assay [6] it was 0.38. Further, the z-score in assay [7] was 0.986 (inactive); in assay [8], 0.247; in [9] it was 1.9; in assay [10] it was -0.745 (inactive); in [11], 0.0882; in [12], 0.434 (inactive). Further, the z-score in assay [13] was 0.679 (inactive); in assay [15], -0.686 (inactive); in assay [16] it was -0.0434 (inactive); in assay [17], 0.235 (inactive); in assay [18] it was 0.16 (inactive); in assay [19] it was 0.964. Further, the values for the composite z-score in [14] and in assay [20] were -1.69 (inactive) and -0.273, respectively.
Regarding `O=C1NC(=O)C2C1C=CC(C(O)c1cc(C(F)(F)F)cc(C(F)(F)F)c1)N2Nc1ccccn1` (stereo not given), the z-score is -1.02 in assay [1]; -0.485 in assay [2]; -0.165 in assay [3]; 0.34 in assay [4]; -0.559 in assay [5]; -0.326 in assay [6]. In addition, the z-score in assay [7] is -0.169 (inactive); in [8], 0.372; in assay [9], -0.204; in [10] it was -0.568 (inactive); in [11], -0.85; in assay [12] it was 0.885 (inactive). The z-score in assay [13] is -1.27 (inactive); in assay [15], 1.36 (inactive); in assay [16], 0.0176 (inactive); in assay [17], -0.509 (inactive); in [18] it was -1.42 (inactive); in [19], -1.2. The composite z-score in assay [14] was -1.14 (inactive); in assay [20] it was -0.152.
Take `CC(C)C(=C=CC[C@@H](O)c1ccc(OCCO)cc1)C[C@@H](O)c1ccccn1`: the z-score in assay [1] is -0.343; in assay [2], -1.03; in assay [3], 0.411; in [4], -0.473; in [5], -0.3; in [6] it was -0.737. Also, the z-score in [7] is 0.00461 (inactive); in [8] it was 0.0263; in [9], -0.698; in assay [10] it was -0.287 (inactive); in [11], -0.287; in assay [12] it was -0.492 (inactive). Also, the z-score is -0.426 (inactive) in [13]; 0.85 (inactive) in [15]; 0.406 (inactive) in assay [16]; -0.235 (inactive) in assay [17]; -0.0608 (inactive) in assay [18]; -0.538 in assay [19]. Also, the composite z-score in [14] is -11.9 (active); in assay [20], 0.273.
For `O=C(CS)NCCCCCCNC(=O)[C@@H]1C[C@@H]2C(=O)NCC(=O)N2[C@@H]1c1cccc(OCCO)c1`, the z-score is 0.861 in [1]; -0.356 in [2]; 0.381 in assay [3]; 0.38 in [4]; 0.754 in [5]; 0.502 in [6]. The z-score is 0.475 (inactive) in assay [7]; 0.116 in assay [8]; -0.502 in assay [9]; -0.489 (inactive) in assay [10]; -0.3 in assay [11]; -0.419 (inactive) in assay [12]. The z-score in [13] was -0.217 (inactive); in [15], 0.351 (inactive); in assay [16], 0.752 (inactive); in [17] it was 0.713 (inactive); in [18], 1.16 (inactive); in [19], -0.252. In addition, the composite z-score is -0.216 (inactive) in assay [14] and 0.0346 in assay [20].
With `COc1cc2c(cc1OC)CN(C(=O)[C@H]1[C@@H]3C(=O)O[C@@H](c4ccccc4)[C@@H](c4ccccc4)N3[C@@H](c3ccc(O)cc3)[C@]13C(=O)Nc1ccc(C#CCCO)cc13)CC2`, the z-score in [1] is 0.0351; in assay [2] it was 1.04; in assay [3] it was -0.162; in assay [4] it was -0.233; in assay [5], -1.46; in [6], -1.46. The z-score in assay [7] is 0.292 (inactive); in assay [8] it was -0.568; in assay [9], 0.0874; in [10], 0.125 (inactive); in assay [11], -0.29; in [12] it was 0.966 (inactive). The z-score in [13] was 0.577 (inactive); in [15], 0.393 (inactive); in [16], 1.16 (inactive); in assay [17], 0.0945 (inactive); in [18] it was -0.712 (inactive); in assay [19] it was 0.756. In addition, the figures for the composite z-score in assay [14] and in [20] were 0.857 (inactive) and -0.249, respectively.
With `CNS(=O)(=O)c1ccc(C)cc1`, the z-score was 0.753 in [1]; 0.451 in assay [2]; 1.4 in assay [3]; 0.269 in assay [4]; 0.0427 in assay [5]; 0.384 in [6]. Moreover, the z-score in [7] is 1 (inactive); in [8] it was -0.049; in [9], 0.937; in assay [10] it was -0.126 (inactive); in assay [11], 0.925; in assay [12], -1.13 (inactive). Besides, the z-score in assay [13] was 0.68 (inactive); in assay [15], 0.426 (inactive); in assay [16], -1.4 (inactive); in [17], 0.738 (inactive); in assay [18] it was 0.774 (inactive); in [19], -0.149. For the same compound, the composite z-score is -1.05 (inactive) in [14] and -0.328 in assay [20].
